Results: PubChem BioAssay (Tox21)
Unmarked numbers belong to inactive results. Records with an inconclusive call do not appear. Entries that show only a call come without a potency. Activity calls are given as the source filed them. Unless noted, the call rests on the fitted dose curve; in most records, active means well fitted curve in the direction sought with a large enough effect in the repeat runs; inconclusive means weak or mixed curves; inactive means no such curve, though single readings can be large; an effect the other way counts as inactive or inconclusive.

Tests used:
[1] = qHTS assay for small molecule agonists of the p53 signaling pathway (AID 651631; calls by dose curve; further: nearly all actives have a fitted effect of over 15% in size; further: potency means the concentration at half of the fitted maximal effect)
Method in brief: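 Beta-lactamase reporter activity under p53 response elements was quantified in HCT-116 cells by FRET fluorescence, following 16 h incubation with test compounds at 37 °C and 2 h substrate development at room temperature.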

[2] = qHTS assay for small molecules that induce genotoxicity in human embryonic kidney cells expressing luciferase-tagged ATAD5 (AID 651632); further: nearly all actives have a fitted effect of over 15% in size
Method in brief: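 Cells were seeded at 2,000 per well, dosed with compound, and incubated 16 hr at 37C in 5% CO2. Luciferase activity was then quantified after a 30 min room-temperature incubation with Amplite.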

[3] = qHTS assay for small molecule agonists of the p53 signaling pathway - cell viability (AID 651633; calls by dose curve; further: nearly all actives have a fitted effect of over 30% in size; further: potency means the concentration at half of the fitted maximal effect)
Method in brief: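 p53RE-bla cells were treated with compound for 16 hours at 37 C. Cytotoxicity was then measured as CellTiter-Glo luminescence after 30 min at room temperature.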

[4] = qHTS assay for small molecules that induce genotoxicity in human embryonic kidney cells expressing luciferase-tagged ATAD5 - cell viability (AID 651634; calls by dose curve; further: nearly all actives have a fitted effect of over 25% in size; further: potency means the concentration at half of the fitted maximal effect)
Method in brief: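 Cells (HEK293T, luciferase-tagged ATAD5) are seeded at 2,000 per well, dosed with compound or DMSO vehicle, and incubated 15.5 hr at 37C and 5% CO2. CellTiter-Fluor is added for 30 min before fluorescence is measured.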

[5] = qHTS assay for small molecule disruptors of the mitochondrial membrane potential - cell viability (AID 720634; calls by dose curve;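 further: human HepG2 liver cancer cells; series mostly up to about 83 µM; nearly all actives have a fitted effect of over 20% in size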)
Method in brief: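 Cytotoxicity was measured by ATP quantitation in HepG2 wells that had first been treated with compound for 1 hr and stained with m-MPI dye; CellTiter-Glo incubation was 30 min at room temperature.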

[6] = qHTS assay for small molecule disruptors of the mitochondrial membrane potential (AID 720635); further: potency means the concentration at half of the fitted maximal effect
Method in brief: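 HepG2 cells exposed to compound 1 hr at 37C, then Mito-MPS dye 30 min. Ratio read of aggregate (540/590 nm) versus monomer (490/535 nm) fluorescence.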

[7] = qHTS assay to test for compound auto fluorescence at 590 nm (red) in HepG2 cells (AID 720674)
Method in brief: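 Fluorescence at 590 nm emission following 540 nm excitation was recorded from HepG2 wells one hour after compound transfer, with DMSO-only wells as vehicle and Rose Bengal sodium equivalency as the scale.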

[8] = qHTS assay to test for compound auto fluorescence at 535 nm (green) in HepG2 cells (AID 720675)
[9] = qHTS assay to test for compound auto fluorescence at 460 nm (blue) in HEK293 cells (AID 720678)
Method in brief: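 Auto fluorescence in the blue band was quantified as triamterene equivalency. HEK293 cells were seeded at 2,000/well, dosed after a 4-5 hr attachment, and kept overnight at 37C before the 405/460 nm reading.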

[10] = qHTS assay to test for compound auto fluorescence at 590 nm (red) in HEK293 cells (AID 720679)
Method in brief: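 Autofluorescence equivalency to Rose Bengal sodium, 540/590nm, in HEK293 cells exposed overnight to 23 nL compound per well.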

[11] = qHTS assay to test for compound auto fluorescence at 535 nm (green) in HEK293 cells (AID 720680)
[12] = qHTS assay to test for compound auto fluorescence at 460 nm (blue) in HEK293 cell free culture (AID 720681)
Method in brief: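 Compounds were added to cell-free DMEM with 10% FBS and fluorescence read directly. The blue channel used 405 nm excitation and 460 nm emission, with triamterene as the reference fluorophore.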

[13] = qHTS assay to test for compound auto fluorescence at 535 nm (green) in HEK293 cell free culture (AID 720682)
Method in brief: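 Each library compound, or DMSO control, is added by pintool to medium alone, comprising DMEM and 10% FBS. Emission at 535 nm following 485 nm excitation is quantified against fluorescein.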

[14] = qHTS assay to test for compound auto fluorescence at 590 nm (red) in HEK293 cell free culture (AID 720683)
Method in brief: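 Cell-free wells of DMEM with 10% FBS received compound, and intrinsic fluorescence was read at excitation/emission 540/590 nm. Values expressed as equivalence to Rose Bengal sodium.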

[15] = qHTS assay to test for compound auto fluorescence at 460 nm (blue) in HepG2 cell free culture (AID 720685)
Method in brief: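 Cell-free plates of MEM plus 10% FBS received 23 nL compound or DMSO vehicle; blue-channel (405/460 nm) intensity scored against triamterene as reference fluorophore.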

[16] = qHTS assay to test for compound auto fluorescence at 535 nm (green) in HepG2 cell free culture (AID 720686)
[17] = qHTS assay to test for compound auto fluorescence at 460 nm (blue) in HepG2 cells (AID 720687)
Method in brief: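 HepG2 cells in MEM with 10% FBS, attached overnight at 37 C, were exposed to compound or DMSO for 1 hr at 37 C, 5% CO2. Blue fluorescence was read at 405/460 nm, with triamterene as reference fluorophore.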

[18] = target: Glucocorticoid receptor (Homo sapiens) (UniProt P04150); experiment: qHTS assay to identify small molecule agonists of the glucocorticoid receptor (GR) signaling pathway (AID 720691; active means well fitted activation curve with a large enough effect in the signal ratio in the repeat runs, not every such curve was filed as active; the % refers to the signal ratio)
Method in brief: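 Steps: seed GR-bla HeLa cells, incubate 4 h at 37 C/5% CO2; pin-transfer DMSO-dissolved compounds; incubate 18 h at 37 C; add LiveBLAzer B/G FRET substrate; after 2 h at room temperature, measure fluorescence.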

[19] = target: Glucocorticoid receptor (Homo sapiens) (UniProt P04150); experiment: qHTS assay to identify small molecule antagonists of the glucocorticoid receptor (GR) signaling pathway (AID 720692; active means well fitted inhibition curve with a large enough effect in the signal ratio in the repeat runs, not every such curve was filed as active; the % refers to the signal ratio)
Method in brief: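 Antagonism was scored as loss of dexamethasone-driven (5 nM final) reporter signal in HeLa cells bearing a glucocorticoid response element–beta-lactamase construct, after 18 h compound exposure at 37 C and 2 h FRET substrate loading.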

[20] = qHTS assay to test for compound auto fluorescence at 590 nm (red) in HepG2 cell free culture (AID 720684)
Method in brief: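 Auto fluorescence equivalency versus Rose Bengal sodium, red channel Ex/Em 540/590 nm; compounds in cell-free MEM/10% FBS; DMSO vehicle control.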

Sequence of Glucocorticoid receptor (Homo sapiens) (P04150 whole entry, looked up): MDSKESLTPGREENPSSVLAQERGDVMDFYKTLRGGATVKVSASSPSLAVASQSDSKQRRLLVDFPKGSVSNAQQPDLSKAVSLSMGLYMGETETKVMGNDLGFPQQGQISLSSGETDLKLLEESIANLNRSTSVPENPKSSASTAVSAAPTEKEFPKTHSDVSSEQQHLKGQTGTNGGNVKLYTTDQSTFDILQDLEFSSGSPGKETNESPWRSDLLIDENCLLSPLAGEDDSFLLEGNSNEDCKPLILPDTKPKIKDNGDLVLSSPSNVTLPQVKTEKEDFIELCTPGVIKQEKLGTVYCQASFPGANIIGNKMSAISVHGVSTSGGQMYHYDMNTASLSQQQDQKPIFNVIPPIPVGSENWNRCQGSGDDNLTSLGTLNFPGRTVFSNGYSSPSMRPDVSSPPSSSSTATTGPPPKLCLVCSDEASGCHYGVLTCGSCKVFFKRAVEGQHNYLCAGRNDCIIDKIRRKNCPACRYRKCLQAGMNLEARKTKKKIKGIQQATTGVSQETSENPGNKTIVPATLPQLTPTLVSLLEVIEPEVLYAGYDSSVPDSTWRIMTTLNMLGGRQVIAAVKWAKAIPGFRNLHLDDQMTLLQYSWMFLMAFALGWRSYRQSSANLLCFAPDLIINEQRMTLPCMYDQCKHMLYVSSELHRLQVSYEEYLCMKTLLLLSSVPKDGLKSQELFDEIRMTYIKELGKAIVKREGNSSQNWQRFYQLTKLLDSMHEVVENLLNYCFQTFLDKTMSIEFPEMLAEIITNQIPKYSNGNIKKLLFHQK

| SMILES | Potency [1] | Potency [2] | Potency [3] | Potency [4] | Potency [5] | Potency [6] | outcome [7] | outcome [8] | Potency [9] | outcome [10] | outcome [11] | Potency [12] | outcome [13] | outcome [14] | Potency [15] | outcome [16] | Potency [17] | Potency [18] | Potency [19] | outcome [20] |
| --- | --- | --- | --- | --- | --- | --- | --- | --- | --- | --- | --- | --- | --- | --- | --- | --- | --- | --- | --- | --- |
| FC(F)(F)c1ccccc1Cl | inactive | inactive | inactive | inactive | inactive | inactive | inactive | inactive | inactive | inactive | inactive | inactive | inactive | inactive | inactive | inactive | inactive | inactive | inactive | – |
| O=C(O)c1ccc(OCCCOc2ccc(C(=O)O)cc2)cc1 | inactive | inactive | inactive | inactive | inactive | inactive | inactive | inactive | – | inactive | inactive | inactive | inactive | inactive | inactive | inactive | inactive | – | – | inactive |
| COc1cc(Nc2c(C#N)cnc3cc(OCCCN4CCN(C)CC4)c(OC)cc23)c(Cl)cc1Cl | 11.9 µM (active) | inactive | 26.6 µM (active) | 29.8 µM (active) | inactive | 0.376 µM (active) | inactive | inactive | inactive | inactive | inactive | inactive | inactive | inactive | inactive | – | inactive | – | – | inactive |
| CC1CC(C)C(=O)C1=O (centres undefined) | inactive | inactive | inactive | inactive | inactive | inactive | inactive | inactive | inactive | inactive | inactive | inactive | inactive | inactive | inactive | inactive | inactive | inactive | inactive | inactive |
| CC[N+](CC)(CCNC(=O)C(=O)NCC[N+](CC)(CC)Cc1ccccc1Cl)Cc1ccccc1Cl | inactive | inactive | inactive | inactive | inactive | inactive | inactive | inactive | inactive | inactive | inactive | inactive | inactive | inactive | inactive | inactive | inactive | – | – | – |
| Cc1ccco1 | inactive | inactive | inactive | inactive | inactive | inactive | inactive | inactive | inactive | inactive | inactive | inactive | inactive | inactive | inactive | inactive | inactive | inactive | inactive | inactive |
| CC(CCC(=O)O)C(=O)O (centres undefined) | inactive | inactive | inactive | inactive | inactive | inactive | inactive | inactive | – | inactive | inactive | inactive | inactive | inactive | inactive | inactive | inactive | inactive | inactive | inactive |
| Cc1[nH]cnc1CN1CCc2c(c3ccccc3n2C)C1=O | inactive | inactive | inactive | inactive | inactive | inactive | inactive | inactive | inactive | inactive | inactive | inactive | inactive | inactive | inactive | inactive | inactive | – | – | inactive |
| Cc1cscn1 | inactive | inactive | inactive | inactive | inactive | – | inactive | inactive | inactive | inactive | inactive | inactive | inactive | inactive | inactive | inactive | – | – | – | inactive |
| c1csc(SSc2cccs2)c1 | inactive | inactive | inactive | inactive | inactive | inactive | inactive | inactive | inactive | inactive | inactive | inactive | inactive | inactive | inactive | inactive | inactive | inactive | – | inactive |
| CC1(C)S[C@@H]2[C@H](NC(=O)C(c3ccccc3)S(=O)(=O)O)C(=O)N2[C@H]1C(=O)O (some centres undefined) | inactive | inactive | inactive | inactive | inactive | inactive | inactive | inactive | inactive | inactive | inactive | inactive | inactive | inactive | inactive | – | inactive | inactive | inactive | inactive |
| Cc1ccc(C(C)(C)O)cc1 | inactive | inactive | inactive | inactive | inactive | inactive | inactive | inactive | – | inactive | inactive | inactive | inactive | inactive | inactive | – | inactive | inactive | inactive | inactive |
| Cc1ccc(CO)cc1 | inactive | inactive | inactive | inactive | inactive | inactive | inactive | inactive | inactive | inactive | inactive | inactive | inactive | inactive | inactive | inactive | – | inactive | inactive | inactive |
| CC(=O)Nc1ccc(C)cc1C | inactive | inactive | inactive | inactive | inactive | – | inactive | inactive | inactive | inactive | inactive | inactive | inactive | inactive | inactive | inactive | – | – | – | inactive |
